Data: PubChem BioAssay (EPA / NIEHS)
Where “and” joins values, the source holds several entries; their conditions need not be identical. Identical values can stand only once. Records with an inconclusive call do not appear. The source holds several records for some structures; these can differ, active in one and inactive in another. Calls of active or inactive are those of the source. The calls were made as follows: active = hit-call score of the fitted dose curve at least 0.9, where 1 is the maximum; inconclusive = response in the unintended direction; inactive = score below 0.9.

Experiment: CCTE_Shafer_MEA_dev_LDH: CCTE's Lactate Dehydrogenase Assay for Cytotoxicity in the Neural Network Formation Assay, Shafer Lab (AID 2284068);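 also: exposure for twelve days from plating with re-dosing on DIV 5 and 9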
Protocol: CCTE_Shafer_MEA_dev assay is conducted using Axion Biosystems 48 well microelectrode array (MEA) plates and Maestro recording system. Each well of the MEA plate contains a grid of 16 microelectrodes embedded in the culture surface. Electrically active cells, such as neurons, can be cultured over the electrodes, and electrical activity in these cells can be recorded extracellularly. The spontaneous firing of neurons is captured from each electrode on a microsecond timescale providing both temporally and spatially precise data. […] The CCTE_Shafer_MEA_dev assay uses primary cultures of rat cortical neurons. Recordings are made on days post-plating 5, 7, 9 and 12. As these cultures mature over time, neural networks develop functional activity and form cohesive networks in which electrical activity can be highly coordinated. CCTE_Shafer_MEA_dev_LDH is 1 of 19 assay components of the CCTE_Shafer_MEA_dev assay. It measures the lactate dehydrogenase enzyme activity using spectrophotometry.Data from the assay component CCTE_Shafer_MEA_dev_LDH was analyzed into 1 assay endpoint. This assay endpoint, CCTE_Shafer_MEA_dev_LDH, was analyzed in the positive analysis fitting direction relative to DMSO as the negative control and baseline of activity. Using a type of viability reporter, loss-of-signal activity can be used to understand cell viability.
On the day prior to culture, each well was coated thoroughly with 150 uL of 0.05% polyethyleneimine (PEI, Sigma Cat P3143) in 50 mM HEPES (Sigma Cat H7523) at a pH of 8. The plate was incubated at 37C for one hour. PEI was rinsed out with 500 uL of sterile water three times. Plates were stored at 4C until the day of culture. This culture was plated at a seeding density of 1.5 x 10^5 cells/well on a 48-well MEA plate, prepared as described above. Cells were administered via a 25 uL media/laminin ([…]; Sigma Cat L2020-1MG) drop directly onto the microelectrode array, as adding the cells with the laminin results in better attachment than pre-coating with laminin. After 2 hours, an additional 475 uL of cortical media was added and the cells returned to the incubator. Exposure starts at day 0 of plating and is continued over twelve days of network development until the experiment is terminated. Cells are fed with fresh medium on DIV 5 and 9, following the recordings on those days. The entire volume of media in the well is exchanged and any vehicle or compound treatment is renewed. Complete details are found in OP-NHEERL/ISTD/SBB/TJS/2015-03-r0 (available on request, email shafer.tim@epa.gov). Measurement of the electrical activity is non-invasive, and recordings can be made from the same plate over multiple different days of the culture. In cortical neurons, this allows for the measurement of extracellular action potentials over the period during which networks form in the MEA plate.
In the case of `[O-][Cl+]O`, the outcome is reported as “inactive”. In the case of `[Cl-].[Cl-].[Hg+2]`, the AC50 is reported as 0.929 µM (active). For `COC(=O)Nc1nc2ccccc2[nH]1`, the AC50 was 12.5 µM (active). With `Clc1ccc(C(c2ccc(Cl)cc2)C(Cl)(Cl)Cl)cc1` the AC50 was 4.07 µM (active) and 6.5 µM (active). With `CC(C)(C)C(O)(CCc1ccc(Cl)cc1)Cn1cncn1` (stereo not drawn) the outcome was “inactive”. In the case of `C1=Cc2cccc3cccc1c23`, the outcome is reported as “inactive”. With `Nc1cc(Cl)cc(C(=O)O)c1Cl` the outcome was “inactive”. In the case of `CCC[CH2][Sn]([Cl])([CH2]CCC)[CH2]CCC`, the AC50 is reported as 0.0843 µM (active). For `COP(=S)(OC)SCN1C(=O)c2ccccc2C1=O`, the AC50 was 28.9 µM (active) and the outcome was “inactive”. In the case of `ClC1=C(Cl)C2(Cl)C3C(Cl)C=CC3C1(Cl)C2(Cl)Cl` (stereo not drawn), the AC50 is reported as 2.98 µM (active). In the case of `CN(C)[C@@H]1C(=O)C(C(N)=O)=C(O)[C@@]2(O)C(=O)C3=C(O)c4c(O)cccc4[C@@](C)(O)[C@H]3C[C@@H]12`, the outcome is reported as “inactive”. In the case of `CC(C)COC(=O)c1ccccc1C(=O)OCC(C)C`, the AC50 is reported as 23.6 µM (active). With `CNC(=O)Oc1cccc2c1OC(C)(C)C2` the outcome was “inactive” and the AC50 was 49.6 µM (active). In the case of `ClC1=C(Cl)[C@]2(Cl)[C@H]3[C@H]([C@@H]4C=C[C@H]3C4)[C@@]1(Cl)C2(Cl)Cl`, the AC50 is reported as 6.69 µM (active). In the case of `Clc1ccc(C(c2ccc(Cl)cc2)C(Cl)Cl)cc1`, the AC50 is reported as 5.96 µM (active). With `CCNS(=O)(=O)C(F)(F)C(F)(F)C(F)(F)C(F)(F)C(F)(F)C(F)(F)C(F)(F)C(F)(F)F` the AC50 was 8.58 µM (active) and 4.41 µM (active).
